These results are taken from PubChem BioAssay (EPA / NIEHS).

The AC50 is the midpoint of the concentration-response curve, whichever way the signal moves.

Results filed as inconclusive are left out. Active and inactive are the calls of the source. Rule for the calls: active = hit-call score of the fitted dose curve at least 0.9, where 1 is the maximum; inconclusive = response in the unintended direction; inactive = score below 0.9.

The assay can be described thus: ACEA_ER_AUC_viability: ACEA Biosciences xCELLigence Real-Time Cell Analysis on Estrogen Receptor Agonism for Viability (AID 2283782).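 Note: continuous compound exposure with impedance area under curve over 80 h; hit means loss of impedance signal meaning reduced cell growth or viability.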 Summed up: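 T-47D; phenol red-free RPMI1640 + 10% CS-FBS; 8 conc., 1:4 serial, max 100 uM final, ≤0.5% DMSO; n = 2; continuous exposure; impedance monitored to 80 h post-dose; AUC vs DMSO.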
For the compound `Nc1cccc(Cl)c1`, the result was inactive.
Consider `CC(C)(c1ccccc1)c1ccc(O)c(C(C)(C)c2ccccc2)c1`, for which the concentration at half-maximal activity (AC50) is 8.68 µM (active).
With `CCCCCCCCCl`, the compound was classed as inactive.
Consider `CN(C)N=O`, for which the compound was called inactive.
On to `CCCCCCCCC(=O)NCc1ccc(O)c(OC)c1`, for which the AC50 was 50 µM (active).
In the case of `NC(=O)CF`, the compound was called inactive.
As to `ClC1=C(Cl)[C@]2(Cl)[C@@H]3[C@@H](Cl)[C@@H](Cl)C[C@@H]3[C@@]1(Cl)C2(Cl)Cl`, the compound was called inactive.
For `CCN(CC)C(=O)Cl`, the result was inactive.
Take `N#CCCO`: the concentration at half-maximal activity (AC50) is 22 µM (active).
